Assay outcomes: PubChem, National Center for Advancing Translational Sciences (NCATS)
Sm TGR block – qHTS Assay for the Inhibitors of Schistosoma Mansoni Peroxiredoxins. Schistosoma mansoni thioredoxin glutathione reductase (TGR), Q962Y6. purified TGR, DTNB reduction, TNB absorbance 405 nm. Potency, µM (top dose mostly 114 µM), without a hit: at the highest dose activity change, negative = inhibition, usual class: inhibitors. hit rate 3% among 360,000. AID 485364, 2010; note: nearly all actives have a fitted effect of over 60% in size
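TGR 20 nM + NADPH 100 uM (dispensed conc.), cpd preinc 15 min RT; start with NADPH (500 uM addition) then DTNB (15 mM addition). Kinetic TNB absorbance, 405 nm filter. Four-parameter Hill fit across titration.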
AmpC inh detg – qHTS Inhibitors of AmpC Beta-Lactamase (assay with detergent). AID 485294, 2010. AmpC hydrolysis of nitrocefin, absorbance 480 nm, 0.01% Triton. Potency, µM (doses to about 114 µM), inactives show at the top dose activity change, negative = inhibition, usual class: inhibitors. hit rate 0.041% among 370,000. P00811;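 note: 0% = no-compound wells and -100% = no-enzyme wells; nearly all actives have a fitted effect of over 25% in size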
Target sequence (P00811 whole entry, looked up): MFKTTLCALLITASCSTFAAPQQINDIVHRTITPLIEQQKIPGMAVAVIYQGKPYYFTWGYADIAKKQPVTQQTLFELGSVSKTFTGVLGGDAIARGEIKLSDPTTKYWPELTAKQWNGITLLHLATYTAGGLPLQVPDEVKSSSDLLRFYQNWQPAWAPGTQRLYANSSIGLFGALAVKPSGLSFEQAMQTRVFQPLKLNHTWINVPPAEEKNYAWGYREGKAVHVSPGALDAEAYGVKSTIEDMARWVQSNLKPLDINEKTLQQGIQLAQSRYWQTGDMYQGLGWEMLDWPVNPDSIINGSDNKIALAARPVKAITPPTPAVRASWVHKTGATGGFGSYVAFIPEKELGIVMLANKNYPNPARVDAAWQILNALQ
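20 mM phosphate pH 7.0 + 0.01% (detergent screen) or 0.0001% Triton X-100; 5.3 nM AmpC reagent; cpd preinc 15 min RT; nitrocefin (800 uM stock) to start; A480 q20 s × 4 min; Activity was normalised to no-enzyme and no-compound control wells.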
AmpC no deterg – qHTS Inhibitors of AmpC Beta-Lactamase (assay without detergent); AmpC nitrocefin hydrolysis, absorbance 480 nm, 0.0001% Triton; AID 485341, 2010; Potency, µM (highest dose often 57.1 µM), for the others: at the highest dose activity change, negative = inhibition, usual class: inhibitors; hit rate 0.52% among 330,000; P00811;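 note: plate controls were no compound for no effect and no enzyme for full effect; nearly all actives have a fitted effect of over 20% in size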
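20 mM phosphate pH 7.0 + 0.01% (detergent screen) or 0.0001% Triton X-100; 5.3 nM AmpC reagent; cpd preinc 15 min RT; nitrocefin (800 uM stock) to start; A480 q20 s × 4 min; Activity was normalised to no-enzyme and no-compound control wells.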
* = called active by the depositor; u = inconclusive; x = no result given; [ ] = dose if it differs, or a comment. Rows were chosen to be rich in hits. Some 3.3% of all compounds tested hit in one or more screens of this group. Calls come from the whole dose curve; as a rule, active = well fitted curve in the direction sought with a large enough effect; inconclusive = small, poorly fitted or top-dose-only effect, or another doubt; inactive = no such curve, though single readings can be large; an effect the other way counts as inactive or inconclusive. Unless noted, % is set by controls: 0 for no effect and ±100 for the full control effect; potency is the fitted concentration of half-maximal effect.

SMILES	Sm TGR block	AmpC inh detg	AmpC no deterg
COc1cccc(/C=N/NC(=O)c2cc(-c3cccn3C)n[nH]2)c1	-24%	-14%	13µM*
CC(C)(C)c1ccc(-c2nc(C=O)c3ccccn23)cc1	-19%	u	-3%
O=S(=O)(c1ccc(NC(=S)Nc2ccc3c(c2)OCO3)cc1)N1CCOCC1	u	9%	-20%
O=C(Nc1ccc(Cl)cc1)c1cc(S(=O)(=O)NC2CCCCCC2)ccc1F	16%	8%	x
CCCCN(Cc1ccco1)C(=O)C1CCCN(c2ncnc3c2nc2n3CCCCC2)C1 (configuration not stated)	-22%	-1%	157%
Cc1cc(NC(=O)CS(=O)(=O)Cc2ccccc2)no1	x	u	-34%
O=C(NC1CCCC1)c1ccc(CS(=O)Cc2ccccc2Cl)o1 (configuration not stated)	32µM*	4%	-5%
O=C(N/N=C/C=C/c1ccccc1[N+](=O)[O-])c1cccs1	-16%	-2%	-28%
CCOC(=O)c1ccc(NC(=O)CSc2nc3ccccc3c(=O)n2CCC(=O)NC2CCCCC2)cc1	8%	7%	x
COc1ccc(NC(c2ccccc2)P(=O)(Oc2ccccc2)Oc2ccccc2)cc1 (configuration not stated)	-1%	-5%	-25%
N#Cc1c([N+](=O)[O-])cc([N+](=O)[O-])cc1S(=O)(=O)Cc1ccccc1	0.35µM*	u	-42%
CCc1ccc2c(c1)C(NC(C)=O)C(=O)N2CCN1CCOCC1 (configuration not stated)	89µM*	-5%	14%
O=S(=O)(c1ccc2c(c1)CCCN2)N1CCCC1	-11%	0%	-15%
COc1cccc(NC(=O)N2CCCC2C(=O)NC2CCCC2)c1 (configuration not stated)	9%	0%	-16%
Nc1ccccc1C(=O)NCc1ccco1	u	-11%	-6%
CCCCOc1ccccc1C1NC(=O)NC(C)=C1C(=O)OCc1ccco1 (configuration not stated)	45µM*	1%	-35%
COC(=O)CCCC1=CC2=CC(=O)C(C)(OC(=O)c3cccs3)C(=O)C2=CN1Cc1ccc2c(c1)OCO2 (configuration not stated)	-29%	-2%	109%
O=S(=O)(c1ccc(NC(=S)N/N=C/c2ccc(O)c(O)c2)cc1)N1CCOCC1	-12%	-4%	16µM*
CCCCN(C)CCCNC(=O)C1CCN(S(=O)(=O)CCC)CC1	11%	6%	x
CN(C)c1ccc(-c2nc3ccccc3n2C)cc1	u	-15%	-21%
CCCC(=O)N(CCN1CCOCC1)c1nc2c(OCC)cccc2s1	1%	-8%	154%
CN1C(C(=O)NCc2ccc(OC(F)(F)F)cc2)CC2Cn3c(nc4cc5ccccc5cc43)C21 (configuration not stated)	-14%	4%	90%
CCN1CCN(c2ncc3c(n2)CC(c2ccc(OC)c(OC)c2)CC3=O)CC1 (configuration not stated)	-5%	-14%	24%
O=C(NNC(=O)c1sccc1-n1cccc1)Nc1ccc(F)cc1	-32%	u	-30%
CCOc1ccccc1NC(=O)c1c(NCc2ccc(C)o2)sc2c1CCCCC2	8.9µM*	-1%	x
SMILES	Sm TGR block	AmpC inh detg	AmpC no deterg
CN(C)c1oc(/C=C/c2cccs2)nc1S(=O)(=O)c1ccccc1	35µM*	-2%	-21%
CS(=O)(=O)N(CC(=O)NCCSCc1ccccc1)c1cc(C(F)(F)F)ccc1Cl	8%	4%	x
Cc1cc(=O)n(CCc2ccccc2)c(O)c1C#N	u	-3%	2.5µM*
Cc1ccnc(NCc2ccccc2O)c1	-6%	-13%	-30%
Cc1cccn2c(=O)c3cc(C(=O)NC4CCCC4)c(=N)n(Cc4ccc(F)cc4)c3nc12	-17%	u	-17%
COc1ccc(COC(=O)CCS(=O)(=O)c2ccc(C)cc2)cc1	-20%	u	1%
COc1ccc(OC)c(N(CC(=O)NCc2ccccc2)S(=O)(=O)c2ccccc2)c1	7%	0%	x
COc1c2c(cc3ccc(=O)oc13)CCO2	-5%	u	-16%
O=C(Oc1ccc(Oc2ccccc2)cc1)N1CCC(O)CC1	1%	-3%	60%
CNC(=O)Cc1csc2ccc(C)cc12	-7%	-7%	-2%
FC(F)Oc1ccccc1NC(=S)Nc1cccnc1	22µM*	-13%	-21%
CCCCN(C)C(=O)CS(=O)(=O)Cc1nc(-c2cccc(OC)c2)oc1C	22µM*	u	11µM*
C#CCNC(=O)C1=C[C@@H](C2CCCCC2)C[C@@H](OCCCCO)O1	13µM*	-3%	80%
